Source: PubChem BioAssay
Sampled rows, rich in hits. Any-hit rate of the full collection: about 4.8%.
hgDAF-12 ag: agonists of H. glycines DAF-12 nuclear receptor; HEK293 GAL4-hgDAF12 UAS-luciferase reporter, agonist luminescence; normalized to butyrate control; activation, % at 6.8 µM; 1.8% of 370,000 active; AID 687014;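 active = activation above a cutoff set at the mean of all screened compounds plus 3 SD, cut at about 10% in these data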;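 also: 0% = DMSO wells and 100% = sodium butyrate wells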
DAX1 inh-1: blocks DAX1 repression of SF-1 activated StAR promoter; 1.1% of 370,000 active; inhibition, % at 6.8 µM; AID 652010; HEK293T StAR-luciferase reporter, SF-1/DAX-1 repression relief;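 active = inhibition above the mean over all tested compounds plus 3 SD, cut at about 3.6% in these data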;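 also: 0% = DAX-1 cells with DMSO and 100% = cells lacking DAX-1 with DMSO; higher inhibition means more luminescence from relief of DAX-1 repression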
SMARCA2 activ: SMARCA2 function activation, primary screen | MG213 cells, MMTV-luciferase reporter, dexamethasone, overnight | activation, % at 9.1 µM | 1% of 370,000 active | AID 652017; in the data active = activation above about 7.8%;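 also: 0% = vehicle wells and 100% = reference activator wells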
DAX1 inh-2: inhibits human nuclear receptor DAX1 | HEK293 Gal4-DAX1 luciferase reporter, luminescence | inhibition, % at 6.75 µM | 0.99% of 340,000 active | AID 504766;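 active = inhibition above the mean over all tested compounds plus 3 SD, cut at about 4.2% in these data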;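 also: 0% = DAX1-transfected cells with DMSO and 100% = empty-vector control cells with DMSO; inhibition shows as a rise in luminescence from relieved DAX1 repression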
Target sequence (P51843 207-470 limits assumed): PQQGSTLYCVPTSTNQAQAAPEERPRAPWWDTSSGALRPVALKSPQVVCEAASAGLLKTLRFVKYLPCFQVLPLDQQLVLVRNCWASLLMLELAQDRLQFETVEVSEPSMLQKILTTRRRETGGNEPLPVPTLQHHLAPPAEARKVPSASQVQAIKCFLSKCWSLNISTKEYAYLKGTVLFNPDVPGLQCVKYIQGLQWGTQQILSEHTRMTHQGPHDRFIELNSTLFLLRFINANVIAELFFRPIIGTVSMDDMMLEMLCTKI
hcDAF-12 act: H. contortus DAF-12 activation, primary screen; HEK293 hcDAF-12 lit1-tk-luc reporter, luminescence; 0% DMSO, 100% Δ7-dafachronic acid; AID 652067; 1.4% of 370,000 active; activation, % at 6.8 µM;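 active = activation above the mean of all tested compounds plus 3 SD, cut at about 5.5% in these data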;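 also: 100% = response to 3 µM Δ7-dafachronic acid high control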
ssDAF-12 act: activators of S. stercoralis DAF-12 nuclear receptor; HEK293 ssDAF-12/GRIP1 lit1-tk-luc reporter, luminescence; % of 3 µM dafachronic acid response; activation, % at 6.8 µM; 1% of 370,000 active;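 active = activation above the mean over all tested compounds plus 3 SD, cut at about 0.9% in these data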;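 also: 0% = DMSO-only wells and 100% = 3 µM delta7-dafachronic acid wells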
SMARCA2 conf: confirmation of SMARCA2 (BRM) function activators. activation, % at 9.1 µM. MG213 cells, MMTV-luciferase with dexamethasone, luminescence, overnight; MG213 cells expressing E1A, Rb sequestered; DMSO wells 0%, reference activator 100%. 30% of 3,500 active. AID 652260. shares compounds with SMARCA2 activ;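 active = activation above its plate's cutoff, the mean activation of tested wells plus 3 SD, cut at about 7.9% in these data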
GAL4-VP16 Luc: activates GAL4-VP16 luciferase, flagging SMARCA2 activator hits | activation, % at 9.1 µM | HEK293 GAL4-VP16 pG5luc reporter, luciferase luminescence; scaled: DMSO wells 0%, SAHA wells 100% | AID 686939 | 41% of 3,500 active | shares compounds with SMARCA2 activ;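 active = activation above the solvent-only control well mean plus 3 SD, averaged across control plates, cut at about 5.2% in these data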
Active calls of the source: *; / = not tested or not shown.

SMILES	hgDAF-12 ag	DAX1 inh-1	SMARCA2 activ	DAX1 inh-2	hcDAF-12 act	ssDAF-12 act	SMARCA2 conf	GAL4-VP16 Luc
COc1ccc(CCNc2ncccc2C#N)cc1OC	9	1	10*	2	3	-1	7	9.6*
CCCn1nnc(NC(=O)c2ccc(Cl)cc2Cl)n1	10	1	14*	2	0	0	1	7.8*
COc1ccc(-c2ccc3c(n2)CCCN3S(=O)(=O)c2ccc(OC)cc2)cc1	0	-1	-11	/	-2	-2	/	/
CCOc1cccc(/C=C/c2ccc3cccc(O)c3n2)c1O	10*	0	12*	2	5.8*	0	12*	18*
CN[C@H]1C[C@H]2c3[nH]c4c(-c5ccc6c(c5)OCO6)cccc4c3CCN2C[C@H]1[C@H](C)O	0	-1	-4	/	-3	-1	/	/
CCCNC(=O)Nc1ccc2c(c1)C(=O)N(C)[C@H]1CC[C@@H](CC(=O)OC)O[C@H]1CO2	4	-1	-1	/	0	-1	/	/
CC(=O)Nc1sc2c(c1-c1nc3ccccc3s1)CN(C(C)C)C2	7	/	/	/	2	-1	/	/
CCCN(CCC)CCCNC(=S)Nc1ccc2nc(N3CCCC3)cc(C)c2c1	2	0	15*	0	1	-1	16*	-1
COc1ccc(CCN2CC(C(=O)N(C)Cc3ccccc3OC)CCC2=O)cc1 (configuration not stated)	-2	0	8.6*	-1	-1	-1	-5	-1
Cc1ccc(NC(=O)c2ccc(N3C(=O)C4CC=C(Cl)CC4C3=O)cc2)cc1 (configuration not stated)	2	2	3	-1	-1	-1	/	/
CCCC(=O)Nc1ccc(NC(=O)c2ccco2)c(OC)c1	6	3.7*	9.7*	1	2	0	7	6.5*
CCN(CC)C(=O)Oc1ccc2c(=O)c(-c3ccccc3)coc2c1	11*	4.1*	13*	1	1	0	8	11*
CC(=O)N1CCN(C(=O)c2ccc(CNC(=O)c3cccc(Br)c3)cc2)CC1	-2	0	1	/	-2	-1	/	/
CCCOC(=O)CC1C(=O)NCCN1Cc1ccccc1C (configuration not stated)	-2	0	9.5*	1	-1	-1	-3	0
O=C(NNC(=O)C1CCCCC1)c1ccncc1	0	0	-1	1	-2	-1	/	/
CC(C)=NNc1nc(-c2ccc(N3C(=O)CCC3=O)cc2)cs1	-2	0	-3	-4	-3	-1	/	/
COCCNC(=O)COC(=O)/C=C/c1cnc2ccccc2n1	1	-1	12*	3	1	-1	4	1
CCOC(=O)Cc1nc(N2CCN(C(=O)C3CCCO3)CC2)c2c(C)c(C(=O)OCC)sc2n1 (configuration not stated)	-1	0	11*	/	-2	0	2	1
Cc1nc(NC2CCCC2)c2nnn(Cc3ccccc3)c2n1	1	0	7	/	-2	-2	/	/
CCC(=O)Nc1cccc(-c2ccc(N3CCN(C)CC3)nn2)c1	/	/	/	1	/	/	/	/
COc1cccc(-c2cc(NC=O)c3ncc(-c4ccc(OC)c(OC)c4)n3c2)c1	-1	-4	12*	/	-4	-1	11*	5
CCCCOC(=O)Nc1ccc(N2CCOCC2)cc1	6	1	10*	3	2	-1	9.8*	5.7*
CC(=O)N1c2ccccc2N=C(c2ccc3c(c2)OCO3)C1C(=O)NCc1ccccc1 (configuration not stated)	4	0	11*	/	2	0	6	1
Cc1ccsc1C(=O)OCC(=O)NC1CCCC1	5	2	4	2	5	0	/	/
O=C(O)c1ccccc1C1Nc2ccccc2C(=O)N1CCCN1CCOCC1 (configuration not stated)	-2	0	12*	/	0	-1	-2	1
SMILES	hgDAF-12 ag	DAX1 inh-1	SMARCA2 activ	DAX1 inh-2	hcDAF-12 act	ssDAF-12 act	SMARCA2 conf	GAL4-VP16 Luc
COc1ccc(NC2CCCN(C(=O)CN3C(=O)c4ccccc4C3=O)C2)cc1OC (configuration not stated)	-1	0	8.0*	0	-2	-1	-5	1
O=c1c(C=NCc2cccnc2)c(C(F)(F)F)[nH]n1-c1nc2ccccc2s1	3	3	12*	-3	1	-1	11*	7.5*
CCCCc1c(-c2ccccc2OC)ncn1C(C)c1ccc(Cl)cc1 (configuration not stated)	2	0	-6	/	0	-1	/	/
Cc1ccc(S(C)(=O)=NC(=O)NC(=O)c2c(F)cccc2Cl)cc1 (configuration not stated)	1	0	-4	1	-1	-1	/	/
O=C(Nc1ccc2c(c1)OCCO2)C(=S)NCc1ccccc1	9	1	9.7*	-1	0	-1	5	4
COc1cc(OC)c(OC)cc1CNCCNC(=O)c1ccco1	-2	0	9.2*	-1	-1	-1	0	-1
CCc1nc2ccc(C(=O)Nc3ccc(NC(C)=O)cc3)cn2c1N(CCC(C)C)CCN(C)C	3	0	8.4*	/	-1	0	1	0
C=CCN1C(=O)[C@@H](CC(=O)NCCC(C)C)[C@]2(C(=O)OC)CCCCC=C12	-4	0	-4	/	-1	-1	/	/
COc1ccc2c(c1OC)C(=O)N(c1ccc(C)cc1)C2	12*	3	9.4*	6.2*	4	-1	14*	8.4*
O=C(NCc1ccccc1)[C@@H]1CCCN1C(=O)[C@H]1CCCN1C(=O)C1CCCCC1	-1	-1	0	/	-2	-1	/	/
Nn1c(SCC(=O)N2c3ccccc3Sc3ccc(Cl)cc32)nnc1-c1n[nH]c2c1CCC2	-3	0	-3	/	-2	-2	/	/
CCC(=O)Oc1ccc2oc(=O)cc(C)c2c1	6	0	13*	0	1	-1	-1	0
Cc1ccc(N(C)c2nc(N)nc(N)c2N=O)cc1	1	0	-5	/	0	0	/	/
Nc1ncnc2c1ncn2C1OC(CO)C(O)C1O (configuration not stated)	0	0	8.6*	-1	-2	-2	5	0
COC(=O)c1cc2c(c3c4cc(OC)ccc4n(C(=O)c4ccccc4)c13)C(=O)N(C1CCCCC1)C2	0	2	-1	/	2	-1	/	/
